Several values for one entry are separate records, joined by “and”; a condition that tells them apart may be missing. Equal entries are not always repeated. Inconclusive results are not listed. A call without a number means that no potency is given here. Where a structure was tested more than once in an assay, its records may differ in their call. Activity calls are given as the source filed them. Unless noted, calls come from the whole dose curve; as a rule, active = well fitted curve in the direction sought with a large enough effect in the repeat runs; inconclusive = weak or mixed curves; inactive = no such curve, though single readings can be large; an effect the other way counts as inactive or inconclusive.
How the values were obtained:
[1] = molecular target: Progesterone receptor (Homo sapiens) (UniProt P06401); test: qHTS assay to identify small molecule agonists of the progesterone receptor (PR) signaling pathway (AID 1346784; calls by dose curve; note: nearly all actives have a fitted effect of over 30% in size)
Procedure, shortened: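 The screen uses PR-UAS-bla HEK 293T cells in charcoal-stripped serum (2%). Compounds are applied for 16 hr at 37C after a 6 hr pre-incubation, and reporter activity is detected with a FRET beta-lactamase substrate after 2 hr at room temperature.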

[2] = molecular target: Progesterone receptor (Homo sapiens) (UniProt P06401); test: qHTS assay to identify small molecule antagonists of the progesterone receptor (PR) signaling pathway (AID 1346795; active = well fitted inhibition curve with a large enough effect in the signal ratio in the repeat runs, not every such curve was filed as active; the % refers to the signal ratio; note: potency is the fitted concentration of half-maximal effect)
Procedure, shortened: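 After 6 hr plating at 37C in 2% stripped-serum medium, PR-UAS-bla HEK293T cells got compounds, then 1 nM R5020. Sixteen hours later, LiveBLAzer substrate was applied for 2 hr at room temperature and fluorescence was recorded.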

[3] = qHTS assay to identify small molecule antagonists of the progesterone receptor (PR) signaling pathway - cell viability counter screen (AID 1346798); note: nearly all actives have a fitted effect of over 50% in size; note: potency is the fitted concentration of half-maximal effect
Procedure, shortened: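 Viability was determined by ATP-based luminescence (CellTiter-Glo) in PR-UAS-bla HEK293T cells cultured in 2% charcoal-stripped serum and incubated 16 hr with compounds under R5020 stimulation.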

[4] = qHTS assay to identify small molecule agonists of the progesterone receptor (PR) signaling pathway - cell viability counter screen (AID 1346799; calls by dose curve; note: nearly all actives have a fitted effect of over 45% in size; note: potency is the fitted concentration of half-maximal effect)
Procedure, shortened: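 Viability was scored by ATP luminescence (CellTiter-Glo, 30 min, room temperature) in the same wells used for the reporter readout, after 16 hr compound exposure of PR-UAS-bla HEK293T cells.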

[5] = qHTS assay to identify small molecule antagonists of the TGF-beta/Smad signaling pathway - cell viability counter screen (AID 1346824); note: nearly all actives have a fitted effect of over 50% in size
Procedure, shortened: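 Cytotoxicity counter-screen run in the same wells as the beta-lactamase Smad reporter read: CellTiter-Glo luminescence after 30 min at room temperature. HEK 293T SBE-bla cells had 5 hr compound exposure at 37 C with TGF-beta1 (0.25 ng/mL stock).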

[6] = qHTS assay to identify small molecule agonists of the TGF-beta/Smad signaling pathway - cell viability counter screen (AID 1346829); note: nearly all actives have a fitted effect of over 45% in size; note: potency is the fitted concentration of half-maximal effect
Procedure, shortened: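 Compound-treated SBE-bla HEK 293T cells (5 hr, 37 C) were assessed for viability with CellTiter-Glo in parallel with the reporter read.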

[7] = qHTS assay to identify small molecule agonists of the TGF-beta/Smad signaling pathway (AID 1346859; active = well fitted activation curve with a large enough effect in the signal ratio in the repeat runs, not every such curve was filed as active; the % refers to the signal ratio; note: series mostly up to about 77 µM)
Procedure, shortened: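 Dual-wavelength fluorescence (460/530 nm emission) quantified beta-lactamase expression under the Smad binding element in HEK 293T cells following 5 hr compound treatment at 37 C.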

[8] = molecular target: Thyrotropin-releasing hormone receptor (Homo sapiens) (UniProt P34981); test: qHTS assay to identify small molecule antagonists of the thyrotropin-releasing hormone receptor (TRHR) signaling pathway (AID 1346877; active = well fitted inhibition curve with a large enough effect in the repeat runs, not every such curve was filed as active; note: potency is the fitted concentration of half-maximal effect)
Procedure, shortened: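 HEK293/TRHR cells, 18 h, 37 °C; Ca2+ dye 2 h; cpd 5 min RT; TRH 1 nM final; fluorescence read 3 min, 1 s intervals; 15 concs, triplicate.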

[9] = Human pregnane X receptor (PXR) small molecule agonists, qHTS cell viability counter screen (AID 1346977); note: nearly all actives have a fitted effect of over 50% in size; note: potency is the fitted concentration of half-maximal effect
Procedure, shortened: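 HepG2 cells stably carrying the PXR-Luc reporter are cultured with 5% charcoal-stripped FBS and treated with compounds for 24hr. CellTiter-Fluor is added at 23hr and fluorescence is read after 1hr.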

[10] = molecular target: Thyrotropin-releasing hormone receptor (Homo sapiens) (UniProt P34981); test: qHTS assay to identify small molecule agonists of the thyrotropin-releasing hormone receptor (TRHR) signaling pathway (AID 1346891; calls by dose curve;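 note: HEK293 cells expressing TRHR with calcium dye readout; series mostly up to about 58 µM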)
Procedure, shortened: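 Kinetic fluorescence (3 min, 1 s intervals) reported intracellular calcium after compound transfer onto TRHR-Hek293 cells pre-loaded with dye for 2 h at 37 °C.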

Thyrotropin-releasing hormone receptor (Homo sapiens), sequence (P34981 whole entry, looked up): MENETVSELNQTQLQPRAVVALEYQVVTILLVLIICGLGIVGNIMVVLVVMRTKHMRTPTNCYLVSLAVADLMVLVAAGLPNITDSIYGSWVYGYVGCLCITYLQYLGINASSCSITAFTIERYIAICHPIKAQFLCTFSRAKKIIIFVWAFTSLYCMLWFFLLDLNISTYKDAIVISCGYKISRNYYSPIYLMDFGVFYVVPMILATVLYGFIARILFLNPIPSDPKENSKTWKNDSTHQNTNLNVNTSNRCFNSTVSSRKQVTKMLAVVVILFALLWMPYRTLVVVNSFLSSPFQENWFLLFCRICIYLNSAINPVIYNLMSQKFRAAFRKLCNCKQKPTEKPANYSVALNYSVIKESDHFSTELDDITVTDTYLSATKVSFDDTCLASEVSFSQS
Progesterone receptor (Homo sapiens), sequence (P06401 whole entry, looked up): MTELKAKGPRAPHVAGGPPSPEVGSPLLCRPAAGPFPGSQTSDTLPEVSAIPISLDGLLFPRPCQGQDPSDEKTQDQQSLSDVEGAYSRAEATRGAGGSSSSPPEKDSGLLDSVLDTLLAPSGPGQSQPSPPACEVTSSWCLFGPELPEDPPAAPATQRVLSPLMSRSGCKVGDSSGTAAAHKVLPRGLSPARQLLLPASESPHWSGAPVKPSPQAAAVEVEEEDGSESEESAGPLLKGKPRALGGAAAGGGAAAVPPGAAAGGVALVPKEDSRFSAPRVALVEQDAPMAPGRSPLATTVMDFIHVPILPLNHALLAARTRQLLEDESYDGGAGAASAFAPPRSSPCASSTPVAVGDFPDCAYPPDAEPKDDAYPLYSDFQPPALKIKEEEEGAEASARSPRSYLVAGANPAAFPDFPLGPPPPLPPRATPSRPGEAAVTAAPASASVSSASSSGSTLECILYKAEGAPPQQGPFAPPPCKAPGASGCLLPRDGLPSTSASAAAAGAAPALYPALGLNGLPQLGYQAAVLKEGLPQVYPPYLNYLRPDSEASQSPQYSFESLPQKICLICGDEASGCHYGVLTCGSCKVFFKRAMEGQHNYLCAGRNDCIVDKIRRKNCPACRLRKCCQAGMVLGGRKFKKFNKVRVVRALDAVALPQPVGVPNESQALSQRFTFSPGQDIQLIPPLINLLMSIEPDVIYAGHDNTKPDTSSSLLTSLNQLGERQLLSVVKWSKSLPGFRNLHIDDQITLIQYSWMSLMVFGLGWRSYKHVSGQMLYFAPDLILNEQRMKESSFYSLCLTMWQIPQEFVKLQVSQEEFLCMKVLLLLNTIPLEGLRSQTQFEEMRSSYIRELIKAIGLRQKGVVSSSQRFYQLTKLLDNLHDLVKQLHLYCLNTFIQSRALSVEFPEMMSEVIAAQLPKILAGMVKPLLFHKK

SMILES	Potency [1]	Potency [2]	Potency [3]	Potency [4]	Potency [5]	Potency [6]	outcome [7]	Potency [8]	Potency [9]	Potency [10]
COc1cc(N)c(Cl)cc1C(=O)NC1CN2CCC1CC2 (stereo not given)	inactive	inactive	inactive	inactive	inactive	inactive	inactive	inactive	inactive	
C[As+](C)(C)CC(=O)[O-]	inactive	inactive	inactive	inactive	inactive	inactive	inactive	inactive	inactive	
CCOP(=S)(OCC)SCS(=O)(=O)C(C)(C)C	inactive	68.6 µM (active)			inactive	inactive	inactive	inactive	inactive	
CC(=O)c1ccc(-c2ccccc2)cc1	inactive		inactive	inactive	inactive	inactive	inactive		inactive	
CC1(C)[C@H](C(=O)O[C@H](C#N)c2cccc(Oc3ccccc3)c2)[C@@H]1/C=C(\Cl)C(F)(F)F	inactive		inactive	inactive	inactive	inactive	inactive	inactive	inactive	inactive
CCCCCCCCCCCCCCCC[N+](C)(C)C	inactive		29.8 µM (active)			inactive and 54.9 µM (active)	inactive	inactive and 30.1 µM (active)	61.1 µM (active)	
Cc1ccc(CCl)cc1	inactive		inactive		inactive		inactive		inactive	
COc1ccc(/C(=C/C(=O)N2CCOCC2)c2ccc(Cl)cc2)cc1OC	inactive		inactive	inactive	inactive		inactive	inactive	inactive	
OC(c1ccc(Cl)cc1)(c1ccc(Cl)cc1)C(Cl)(Cl)Cl	inactive			inactive	inactive	inactive	inactive		inactive	
N#CNC#N	inactive		inactive	inactive	inactive	inactive	inactive	inactive	inactive	
O=C(CCl)Nc1ccccc1	inactive		19.3 µM (active)	inactive	inactive	inactive	inactive	inactive	61.1 µM (active)	
C[C@@H]1O[C@@H](O[C@@H]2C=C3CC[C@@H]4[C@H](CC[C@]5(C)[C@@H](c6ccc(=O)oc6)CC[C@]45O)[C@@]3(C)CC2)[C@H](O)[C@H](O)[C@H]1O	inactive		0.0133 µM (active)	0.0168 µM (active)				inactive		inactive
C[C@]12CC[C@@H]3c4ccc(OC(=O)N(CCCl)CCCl)cc4CC[C@H]3[C@@H]1CC[C@@H]2O	inactive		inactive		inactive	inactive	inactive	inactive	inactive	inactive
Clc1ccc(-c2ccc(Cl)c(Cl)c2Cl)c(Cl)c1Cl	inactive		23.2 µM (active)	41.2 µM (active)	inactive			inactive	inactive	inactive
CCC(C)c1cc([N+](=O)[O-])cc([N+](=O)[O-])c1OC(=O)C=C(C)C (stereo not given)	inactive	12.2 µM (active)			inactive			inactive	27.3 µM (active)	inactive
[Cl][Sb]([Cl])[Cl]	inactive		inactive		inactive	inactive	inactive	inactive	inactive	inactive
CN(C)c1ccc(N=Nc2ccccc2)cc1	inactive		inactive		inactive	inactive	inactive	inactive		

SMILES	Potency [1]	Potency [2]	Potency [3]	Potency [4]	Potency [5]	Potency [6]	outcome [7]	Potency [8]	Potency [9]	Potency [10]
ClC1=C(Cl)C2(Cl)C3C(Cl)C=CC3C1(Cl)C2(Cl)Cl (stereo not given)	inactive		inactive	inactive	inactive		inactive			
S=C(SSC(=S)N1CCCCC1)N1CCCCC1	inactive		0.531 µM (active)		inactive	inactive	inactive			
CC(C)N1C(=O)N(c2ccccc2)CSC1=NC(C)(C)C	inactive	17.2 µM (active)			inactive	inactive	inactive	inactive		inactive
CCC(C)c1cc(C(C)(C)C)cc(-n2nc3ccccc3n2)c1O (stereo not given)	inactive		inactive		inactive	inactive	inactive	inactive	inactive	inactive
O=C(Cl)c1ccc(Cl)cc1	inactive		inactive	inactive	inactive		inactive		inactive	
CCCN(CC)CC1COC2(CCC(C(C)(C)C)CC2)O1 (stereo not given)	inactive	inactive			inactive	inactive	inactive		inactive	
Cc1cc(C)cc(OP(=O)(Oc2cc(C)cc(C)c2)Oc2cc(C)cc(C)c2)c1	inactive		inactive		inactive	inactive	inactive		inactive	
CC(=[OH+])/C=C(/C)[O-].CC(=[OH+])/C=C(\C)[O-].CC(=[OH+])/C=C(\C)[O-].[Fe]	inactive		inactive	inactive	inactive	inactive	inactive		inactive	
CC(=O)Nc1ccc2c(c1)Cc1ccccc1-2	inactive		inactive		inactive	inactive	inactive	inactive	inactive	inactive
O=[N+]([O-])c1ccc(Oc2ccc(C(F)(F)F)cc2[N+](=O)[O-])cc1	inactive	7.7 µM (active)			inactive	inactive	inactive	inactive	inactive	
CC1(C)C(/C=C(\Cl)C(F)(F)F)C1C(=O)OC(C#N)c1cccc(Oc2ccccc2)c1 (stereo not given)	inactive		inactive		inactive	inactive	inactive	inactive		
CCCCOCN(C(=O)CCl)c1c(CC)cccc1CC	inactive		inactive		inactive	inactive				
C[C@@H](Oc1ccc(Cl)cc1Cl)C(=O)O	inactive		inactive	inactive	inactive	inactive		inactive	inactive	inactive
C[C@]12CC[C@H](O)C[C@H]1CC[C@@H]1[C@@H]2C[C@@H](O)[C@]2(C)[C@@H](C3=CC(=O)OC3)CC[C@]12O	inactive		1.72 µM (active)	1.54 µM (active)				inactive		
Cc1c(Cl)c(=O)oc2cc(OP(=O)(OCCCl)OCCCl)ccc12	inactive	7.5 µM (active)			inactive	inactive			inactive	
COc1cccc(C(=O)CCN[C@@H](C)[C@H](O)c2ccccc2)c1	inactive	inactive			inactive	inactive	inactive	inactive	29.8 µM (active)	
